Assay results from ChEMBL document CHEMBL1961873, “Compounds: GSK PKIS; Assays: Nanosyn kinase panel” (2012).

Experiments:
[1] = system: Tyrosine-protein kinase ABL1 (Homo sapiens), P00519 [T315I]; conditions: at 1 µM
[2] = system: Tyrosine-protein kinase ABL1 (Homo sapiens), P00519 [Y253F]; conditions: at 0.1 µM
[3] = system: Tyrosine-protein kinase ABL1 (Homo sapiens), P00519 [Y253F]; conditions: at 1 µM
[4] = target: Tyrosine-protein kinase ABL1 (Homo sapiens) (UniProt P00519); conditions: at 0.1 µM
[5] = target: Tyrosine-protein kinase ABL1 (Homo sapiens) (UniProt P00519); conditions: at 1 µM
[6] = target: ALK tyrosine kinase receptor (Homo sapiens) (UniProt Q9UM73); conditions: at 0.1 µM
[7] = target: ALK tyrosine kinase receptor (Homo sapiens) (UniProt Q9UM73); conditions: at 1 µM
[8] = target: Tyrosine-protein kinase ABL2 (Homo sapiens) (UniProt P42684); conditions: at 0.1 µM
[9] = target: Tyrosine-protein kinase ABL2 (Homo sapiens) (UniProt P42684); conditions: at 1 µM
[10] = target: Tyrosine-protein kinase receptor UFO (Homo sapiens) (UniProt P30530); conditions: at 0.1 µM
[11] = target: Tyrosine-protein kinase receptor UFO (Homo sapiens) (UniProt P30530); conditions: at 1 µM
[12] = target: Tyrosine-protein kinase Blk (Homo sapiens) (UniProt P51451); conditions: at 0.1 µM
[13] = target: Tyrosine-protein kinase Blk (Homo sapiens) (UniProt P51451); conditions: at 1 µM
[14] = target: T1, Cytoplasmic tyrosine-protein kinase BMX (Homo sapiens) (UniProt P51813); conditions: at 0.1 µM
T1 sequence (whole entry): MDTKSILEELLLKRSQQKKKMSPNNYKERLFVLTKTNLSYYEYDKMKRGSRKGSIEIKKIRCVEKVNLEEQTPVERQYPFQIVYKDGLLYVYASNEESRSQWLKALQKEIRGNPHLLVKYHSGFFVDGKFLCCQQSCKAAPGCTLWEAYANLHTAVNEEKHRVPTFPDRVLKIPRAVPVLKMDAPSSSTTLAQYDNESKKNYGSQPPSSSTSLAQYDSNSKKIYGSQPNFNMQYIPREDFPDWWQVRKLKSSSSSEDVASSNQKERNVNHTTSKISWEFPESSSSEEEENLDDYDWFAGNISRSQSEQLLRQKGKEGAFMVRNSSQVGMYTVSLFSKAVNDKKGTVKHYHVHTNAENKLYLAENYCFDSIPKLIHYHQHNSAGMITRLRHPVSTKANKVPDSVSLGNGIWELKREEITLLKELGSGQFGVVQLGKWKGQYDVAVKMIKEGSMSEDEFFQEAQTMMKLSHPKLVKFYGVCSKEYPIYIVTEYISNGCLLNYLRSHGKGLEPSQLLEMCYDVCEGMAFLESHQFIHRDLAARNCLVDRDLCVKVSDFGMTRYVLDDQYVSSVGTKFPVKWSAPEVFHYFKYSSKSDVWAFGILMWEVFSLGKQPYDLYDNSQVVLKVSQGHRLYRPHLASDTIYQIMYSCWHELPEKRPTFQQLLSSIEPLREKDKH

[15] = target: T1, Cytoplasmic tyrosine-protein kinase BMX (Homo sapiens); conditions: at 1 µM
[16] = target: Protein-tyrosine kinase 6 (Homo sapiens) (UniProt Q13882); conditions: at 0.1 µM
[17] = target: Protein-tyrosine kinase 6 (Homo sapiens) (UniProt Q13882); conditions: at 1 µM
[18] = target: Tyrosine-protein kinase BTK (Homo sapiens) (UniProt Q06187); conditions: at 0.1 µM
[19] = target: Tyrosine-protein kinase BTK (Homo sapiens) (UniProt Q06187); conditions: at 1 µM
[20] = target: Tyrosine-protein kinase CSK (Homo sapiens) (UniProt P41240); conditions: at 0.1 µM;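 note: value given is the averaged percent inhibition of CSK kinase activity, from the GSK PKIS kinase inhibitor set screening panel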

Tyrosine-protein kinase BTK (Homo sapiens), sequence (Q06187 whole entry): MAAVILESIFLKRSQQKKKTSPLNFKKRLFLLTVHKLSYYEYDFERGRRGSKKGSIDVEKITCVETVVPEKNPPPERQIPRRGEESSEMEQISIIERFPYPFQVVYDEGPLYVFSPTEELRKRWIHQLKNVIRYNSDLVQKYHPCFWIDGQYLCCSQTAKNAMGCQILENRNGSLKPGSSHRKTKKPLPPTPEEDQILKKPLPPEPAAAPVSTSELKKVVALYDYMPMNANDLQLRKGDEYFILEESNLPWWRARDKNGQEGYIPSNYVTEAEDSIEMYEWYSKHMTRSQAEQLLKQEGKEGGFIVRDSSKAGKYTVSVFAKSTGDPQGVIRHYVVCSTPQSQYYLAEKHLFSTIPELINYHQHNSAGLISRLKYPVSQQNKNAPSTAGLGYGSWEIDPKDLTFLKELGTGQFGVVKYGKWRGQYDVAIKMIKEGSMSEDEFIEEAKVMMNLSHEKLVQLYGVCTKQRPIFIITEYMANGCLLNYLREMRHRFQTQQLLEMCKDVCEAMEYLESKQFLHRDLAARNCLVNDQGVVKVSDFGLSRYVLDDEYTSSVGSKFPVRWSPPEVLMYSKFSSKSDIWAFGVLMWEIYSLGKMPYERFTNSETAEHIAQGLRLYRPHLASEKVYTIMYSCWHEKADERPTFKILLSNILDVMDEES
ALK tyrosine kinase receptor (Homo sapiens), sequence (Q9UM73 19-1620 limits assumed): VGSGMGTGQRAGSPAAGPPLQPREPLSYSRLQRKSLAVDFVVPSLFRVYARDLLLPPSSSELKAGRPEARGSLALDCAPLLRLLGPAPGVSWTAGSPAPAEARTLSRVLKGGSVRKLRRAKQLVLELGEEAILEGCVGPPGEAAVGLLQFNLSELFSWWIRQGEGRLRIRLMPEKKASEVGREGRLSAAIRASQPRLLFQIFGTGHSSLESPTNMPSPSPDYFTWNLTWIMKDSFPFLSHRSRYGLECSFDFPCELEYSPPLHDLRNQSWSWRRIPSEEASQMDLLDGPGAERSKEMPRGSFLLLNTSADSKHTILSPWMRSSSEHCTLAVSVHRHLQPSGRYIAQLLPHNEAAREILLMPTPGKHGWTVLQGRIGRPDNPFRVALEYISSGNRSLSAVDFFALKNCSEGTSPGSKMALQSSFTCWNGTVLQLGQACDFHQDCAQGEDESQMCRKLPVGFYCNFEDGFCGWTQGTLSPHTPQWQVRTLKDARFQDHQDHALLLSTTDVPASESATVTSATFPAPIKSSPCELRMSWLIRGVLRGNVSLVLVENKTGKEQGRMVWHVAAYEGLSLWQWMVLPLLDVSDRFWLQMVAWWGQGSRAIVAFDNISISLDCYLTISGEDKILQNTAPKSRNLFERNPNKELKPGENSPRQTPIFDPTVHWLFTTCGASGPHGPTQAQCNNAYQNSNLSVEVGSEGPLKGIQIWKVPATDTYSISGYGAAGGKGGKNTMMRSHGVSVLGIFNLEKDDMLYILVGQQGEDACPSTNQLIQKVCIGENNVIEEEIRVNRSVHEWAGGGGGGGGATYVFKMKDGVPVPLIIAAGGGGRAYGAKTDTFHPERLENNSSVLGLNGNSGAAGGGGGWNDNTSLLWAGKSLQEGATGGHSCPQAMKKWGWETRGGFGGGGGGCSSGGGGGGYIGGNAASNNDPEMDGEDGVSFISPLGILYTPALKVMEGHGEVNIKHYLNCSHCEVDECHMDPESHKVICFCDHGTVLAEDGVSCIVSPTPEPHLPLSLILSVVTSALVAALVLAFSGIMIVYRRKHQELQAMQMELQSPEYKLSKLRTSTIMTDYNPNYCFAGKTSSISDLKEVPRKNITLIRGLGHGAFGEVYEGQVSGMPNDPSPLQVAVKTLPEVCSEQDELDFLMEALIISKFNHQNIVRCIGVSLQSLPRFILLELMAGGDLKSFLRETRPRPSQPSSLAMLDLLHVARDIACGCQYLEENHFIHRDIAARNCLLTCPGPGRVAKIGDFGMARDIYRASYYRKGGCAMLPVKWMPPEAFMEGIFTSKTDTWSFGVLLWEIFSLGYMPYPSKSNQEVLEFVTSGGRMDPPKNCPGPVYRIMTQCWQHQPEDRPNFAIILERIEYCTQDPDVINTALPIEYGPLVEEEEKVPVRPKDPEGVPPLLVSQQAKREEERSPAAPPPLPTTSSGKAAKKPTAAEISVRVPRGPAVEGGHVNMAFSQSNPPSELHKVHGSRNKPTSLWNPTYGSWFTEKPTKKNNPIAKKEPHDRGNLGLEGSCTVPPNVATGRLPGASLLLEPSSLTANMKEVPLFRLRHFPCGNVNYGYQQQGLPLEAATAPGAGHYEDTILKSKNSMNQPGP
Tyrosine-protein kinase ABL2 (Homo sapiens), sequence (P42684 whole entry): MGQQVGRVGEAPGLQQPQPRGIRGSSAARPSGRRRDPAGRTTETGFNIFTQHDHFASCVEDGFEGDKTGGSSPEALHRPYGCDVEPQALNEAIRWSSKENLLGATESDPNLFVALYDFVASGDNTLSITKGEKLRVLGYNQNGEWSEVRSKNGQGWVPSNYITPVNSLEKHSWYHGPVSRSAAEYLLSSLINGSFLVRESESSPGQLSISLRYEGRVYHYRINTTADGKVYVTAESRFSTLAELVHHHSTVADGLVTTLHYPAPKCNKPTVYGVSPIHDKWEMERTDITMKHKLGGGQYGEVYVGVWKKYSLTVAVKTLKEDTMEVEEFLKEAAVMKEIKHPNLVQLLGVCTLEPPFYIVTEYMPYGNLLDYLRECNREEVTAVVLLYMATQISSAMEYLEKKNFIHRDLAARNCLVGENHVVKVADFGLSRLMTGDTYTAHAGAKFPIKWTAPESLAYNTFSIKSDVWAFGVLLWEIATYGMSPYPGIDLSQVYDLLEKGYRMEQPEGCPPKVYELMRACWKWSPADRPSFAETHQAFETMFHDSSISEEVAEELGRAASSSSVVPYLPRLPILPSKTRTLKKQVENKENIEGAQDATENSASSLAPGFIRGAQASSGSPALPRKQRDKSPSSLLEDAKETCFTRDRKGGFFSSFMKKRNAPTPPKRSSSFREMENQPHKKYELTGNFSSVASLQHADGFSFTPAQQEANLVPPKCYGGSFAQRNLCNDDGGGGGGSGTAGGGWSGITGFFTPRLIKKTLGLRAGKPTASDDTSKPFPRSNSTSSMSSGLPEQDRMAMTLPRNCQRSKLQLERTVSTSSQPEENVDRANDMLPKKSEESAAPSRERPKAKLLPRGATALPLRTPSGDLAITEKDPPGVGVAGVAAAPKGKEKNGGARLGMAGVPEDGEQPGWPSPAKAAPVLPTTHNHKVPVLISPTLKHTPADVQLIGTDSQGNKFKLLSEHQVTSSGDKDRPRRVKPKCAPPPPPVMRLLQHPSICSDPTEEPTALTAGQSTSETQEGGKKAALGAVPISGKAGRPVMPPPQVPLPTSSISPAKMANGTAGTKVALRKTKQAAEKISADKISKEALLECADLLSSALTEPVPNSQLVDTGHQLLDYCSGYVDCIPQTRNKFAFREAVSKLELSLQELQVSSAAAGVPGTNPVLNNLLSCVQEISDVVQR
Protein-tyrosine kinase 6 (Homo sapiens), sequence (Q13882 whole entry, looked up): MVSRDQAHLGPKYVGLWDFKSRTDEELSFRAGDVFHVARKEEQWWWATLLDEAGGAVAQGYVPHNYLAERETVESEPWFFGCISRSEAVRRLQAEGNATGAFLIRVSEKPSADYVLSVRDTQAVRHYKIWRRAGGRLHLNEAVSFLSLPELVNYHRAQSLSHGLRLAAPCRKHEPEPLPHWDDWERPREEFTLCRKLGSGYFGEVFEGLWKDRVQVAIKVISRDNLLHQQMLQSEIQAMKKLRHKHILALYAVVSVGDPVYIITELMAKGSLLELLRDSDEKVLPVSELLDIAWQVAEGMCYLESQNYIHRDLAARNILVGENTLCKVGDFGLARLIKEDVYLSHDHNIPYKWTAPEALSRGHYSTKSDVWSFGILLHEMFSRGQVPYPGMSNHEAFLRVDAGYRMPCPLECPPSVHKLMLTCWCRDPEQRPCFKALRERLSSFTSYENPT
Tyrosine-protein kinase receptor UFO (Homo sapiens), sequence (P30530 whole entry): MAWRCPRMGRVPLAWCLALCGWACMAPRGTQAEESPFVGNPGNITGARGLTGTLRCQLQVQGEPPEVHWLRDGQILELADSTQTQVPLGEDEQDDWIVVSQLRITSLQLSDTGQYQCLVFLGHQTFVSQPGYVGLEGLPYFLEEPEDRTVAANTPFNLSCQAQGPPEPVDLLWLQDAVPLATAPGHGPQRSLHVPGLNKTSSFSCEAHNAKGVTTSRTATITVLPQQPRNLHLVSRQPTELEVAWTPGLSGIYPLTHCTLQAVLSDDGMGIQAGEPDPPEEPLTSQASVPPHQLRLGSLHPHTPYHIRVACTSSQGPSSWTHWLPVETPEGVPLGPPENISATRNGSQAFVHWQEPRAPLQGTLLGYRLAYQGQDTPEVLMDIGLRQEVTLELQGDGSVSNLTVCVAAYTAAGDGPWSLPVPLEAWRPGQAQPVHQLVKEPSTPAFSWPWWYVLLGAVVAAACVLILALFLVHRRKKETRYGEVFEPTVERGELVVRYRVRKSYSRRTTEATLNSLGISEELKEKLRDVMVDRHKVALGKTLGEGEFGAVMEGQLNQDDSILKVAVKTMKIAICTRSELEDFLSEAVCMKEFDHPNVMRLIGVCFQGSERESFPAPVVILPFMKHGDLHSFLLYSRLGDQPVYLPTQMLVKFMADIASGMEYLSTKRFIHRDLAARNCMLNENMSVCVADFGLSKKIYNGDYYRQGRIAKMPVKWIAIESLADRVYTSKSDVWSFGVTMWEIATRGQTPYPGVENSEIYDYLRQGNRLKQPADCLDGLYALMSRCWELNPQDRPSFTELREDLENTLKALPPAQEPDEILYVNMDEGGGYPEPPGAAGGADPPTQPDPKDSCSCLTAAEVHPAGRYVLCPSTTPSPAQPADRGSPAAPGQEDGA

Row | Structure (SMILES) | inhibition [1] [%] | inhibition [2] [%] | inhibition [3] [%] | inhibition [4] [%] | inhibition [5] [%] | inhibition [6] [%] | inhibition [7] [%] | inhibition [8] [%] | inhibition [9] [%] | inhibition [10] [%] | inhibition [11] [%] | inhibition [12] [%] | inhibition [13] [%] | inhibition [14] [%] | inhibition [15] [%] | inhibition [16] [%] | inhibition [17] [%] | inhibition [18] [%] | inhibition [19] [%] | inhibition [20] [%]
1 | Cc1nn(C)c2cc(N(C)c3ccnc(Nc4cccc(S(N)(=O)=O)c4)n3)ccc12 | 68.1 | 45.3 | 84.5 | 28.3 | 74.9 | 3.45 | 19.2 | 30.2 | 74.4 | -2.86 | -1.13 | 5.53 | 46.8 | 8.2 | 35.1 | 10.8 | 52 | -0.96 | 6.74 | 5.24
2 | CCn1c(-c2nonc2N)nc2c(C#CC(C)(C)O)nc(OC[C@@H](N)c3ccccc3)cc21 | 3.35 | 0.12 | 2.98 | 7.72 | 10.1 | -0.2 | 10.2 | 5.61 | 1.83 | 2.41 | 3.03 | 0.59 | 0.29 | -0.32 | 0.02 | 0.79 | -0.34 | -0.1 | 1.72 | -1.24
3 | CN(C)c1cc2c(Nc3ccc4nc(Cc5ccccc5)[nH]c4c3)ncnc2cn1 | 4.5 | 4.02 | 6.17 | 5.47 | 9.51 | 4.99 | 4.24 | 4.28 | 7.06 | -8.08 | -3.19 | 5.31 | 26.3 | 1.17 | 21.5 | 4.68 | 6.35 | 1.64 | 4.82 | 17.4
4 | CCn1c(-c2nonc2N)nc2cncc(C(=O)N3CC[C@H](N)C3)c21 | 3.27 | 2.94 | 3.51 | 4.28 | 4.33 | 3.95 | 3.52 | 5.33 | 7.29 | -5.66 | -4.01 | 2.69 | 3.09 | 2.23 | 0.56 | 4.5 | 8.63 | -0.23 | -1.15 | 5.91
5 | CC1=C(C(=O)Nc2ccc3[nH]ncc3c2)C(c2ccc(F)cc2)NC(=O)N1 (stereo not given) | 2.66 | 1.48 | 5.27 | 3.51 | 8.74 | 0.35 | 3.89 | 2.2 | 19.7 | -2.41 | -2.9 | 0.5 | 3.91 | -3.23 | 1.24 | 1.78 | 5.55 | -0.15 | -1.83 | 0.78
6 | CS(=O)(=O)CCNCc1ccc(-c2ccc3ncnc(Nc4ccc(OCc5ccccc5)c(Cl)c4)c3c2)o1 | 2.14 | 0.5 | 1.92 | 0.58 | 3.7 | 1.08 | 4.89 | 0.92 | 5.67 | 0.79 | 1.26 | 0.85 | 7.53 | 0.69 | 4.31 | 0.7 | 14.7 | -0.28 | 0.13 | 0.67
7 | Fc1cccc(COc2ccc(Nc3ncnc4sc(-c5cccs5)cc34)cc2Cl)c1 | 0.93 | 1.7 | 3.31 | 1.23 | 6.44 | 0.25 | 0.57 | 1.27 | 5.37 | -4.04 | 1.51 | 1.15 | 3.35 | 1.58 | 4.35 | -1.94 | 2.02 | -0.95 | -0.95 | 2.73
8 | CC1=C(C(=O)Nc2ccc3[nH]ncc3c2)C(c2ccc(Cl)c(Cl)c2)CC(=O)N1 (stereo not given) | 2.96 | 2.96 | 0.52 | 2.43 | 7.38 | 0.6 | 3.88 | 2.19 | 3.97 | -2.18 | -5.55 | 1.97 | 18.3 | -1.91 | 2.22 | 3.17 | 3.02 | 0.53 | 3.13 | 1.65
9 | COc1cc(C=NNc2ncnc3c2cnn3-c2ccccc2)ccc1O | 82.1 | 43.3 | 86.6 | 23.4 | 73.7 | 2.44 | 6.69 | 11.6 | 71.5 | -1.48 | 10.6 | 10.3 | 65.5 | 3.92 | 21.9 | 2.93 | 14.2 | 1.25 | 2.34 | 4.22
10 | Cc1ccc(C(=O)NC2CCCCC2)cc1-c1ccc(C(=O)NCC2CC2)cc1 | -0.78 | 1.39 | 2.22 | 4.64 | 6.52 | 2.91 | 4.07 | 4.04 | 8.56 | 0.41 | 3.11 | 2.04 | 3.76 | 2.45 | 4.53 | 1.79 | 3.75 | 1.78 | 3.37 | 2.72
11 | Cc1ccc(NC(=O)c2ccnc(N3CCCC3)c2)cc1-c1ccc(C(=O)NCC2CC2)cc1 | 2.61 | 2.64 | 3.85 | -0.85 | 4.81 | 0.36 | 5.33 | -0.85 | 7.46 | -7.11 | 1.21 | -1.39 | -0.22 | 2.83 | 4.79 | 4.19 | 3.04 | -3.6 | -2.42 | 2.53
12 | COc1ccc(-c2ccncc2)cc1C(N)=O | 2.08 | 4.84 | 2.94 | 4.11 | 5.76 | 3.85 | 6.43 | 3.92 | 4.08 | -7.91 | -7.29 | 3.55 | 3.47 | 3.29 | 5.58 | 3.09 | 3.57 | -1.01 | -0.13 | 2.75
13 | COC(=O)Nc1nc2cc(Oc3ccc(NC(=O)Nc4cccc(C(=O)O)c4)cc3)ccc2[nH]1 | 15.4 | 5.1 | 7.71 | -2.66 | 6.45 | -3.78 | -1.37 | -0.6 | 3.96 | -0.47 | -0.32 | -1.59 | 0.01 | 0.22 | 0.47 | 0.95 | -0.37 | -1.95 | -2.57 | 2.42
